# According to the supplement of paper PMC11732987, “Enantioselective OTUD7B fragment discovery through chemoproteomics screening and high-throughput optimisation” (Communications Chemistry, 2025):
# Compound: COc1cccc(CN(C)C(=O)CCl)c1
# Assay: log2 ratio of Biotin-Ahx-Ub-VS probe labelling (compound/DMSO); higher = less target engagement, active = hit call of the paper (q ≤ 0.05, log2 ratio ≤ -1)
# Settings: compound concentration: 50uM; treatment time: 3 h
# Experimental: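 Round 2 competitive ABPP in HEK293T lysate. Compounds were tested at 50 and 200 µM for 3 h, followed by Biotin-Ahx-Ub-VS enrichment and diaPASEF LC-MS/MS. Values are the average log2 ratio (compound/DMSO) from an unpaired t-test (n=3 treated, n=26 DMSO).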
# Sequence of UniProt Q53GS9 (Q53GS9 whole entry): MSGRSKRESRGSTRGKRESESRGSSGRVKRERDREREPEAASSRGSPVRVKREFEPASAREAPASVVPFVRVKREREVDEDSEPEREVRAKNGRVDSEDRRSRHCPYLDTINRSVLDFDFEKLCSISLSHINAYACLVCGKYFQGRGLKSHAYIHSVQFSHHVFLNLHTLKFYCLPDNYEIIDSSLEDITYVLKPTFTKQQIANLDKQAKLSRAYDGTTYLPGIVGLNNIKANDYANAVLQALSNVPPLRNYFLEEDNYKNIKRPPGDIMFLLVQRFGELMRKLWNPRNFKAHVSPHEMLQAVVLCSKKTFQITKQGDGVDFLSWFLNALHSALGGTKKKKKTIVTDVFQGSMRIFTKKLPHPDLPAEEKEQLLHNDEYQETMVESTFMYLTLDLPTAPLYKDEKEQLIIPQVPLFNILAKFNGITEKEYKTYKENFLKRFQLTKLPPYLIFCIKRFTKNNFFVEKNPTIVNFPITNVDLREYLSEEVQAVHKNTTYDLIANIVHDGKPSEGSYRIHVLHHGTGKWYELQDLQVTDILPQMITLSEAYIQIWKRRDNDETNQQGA
# Sequence of UniProt Q9P275 (Q9P275 whole entry): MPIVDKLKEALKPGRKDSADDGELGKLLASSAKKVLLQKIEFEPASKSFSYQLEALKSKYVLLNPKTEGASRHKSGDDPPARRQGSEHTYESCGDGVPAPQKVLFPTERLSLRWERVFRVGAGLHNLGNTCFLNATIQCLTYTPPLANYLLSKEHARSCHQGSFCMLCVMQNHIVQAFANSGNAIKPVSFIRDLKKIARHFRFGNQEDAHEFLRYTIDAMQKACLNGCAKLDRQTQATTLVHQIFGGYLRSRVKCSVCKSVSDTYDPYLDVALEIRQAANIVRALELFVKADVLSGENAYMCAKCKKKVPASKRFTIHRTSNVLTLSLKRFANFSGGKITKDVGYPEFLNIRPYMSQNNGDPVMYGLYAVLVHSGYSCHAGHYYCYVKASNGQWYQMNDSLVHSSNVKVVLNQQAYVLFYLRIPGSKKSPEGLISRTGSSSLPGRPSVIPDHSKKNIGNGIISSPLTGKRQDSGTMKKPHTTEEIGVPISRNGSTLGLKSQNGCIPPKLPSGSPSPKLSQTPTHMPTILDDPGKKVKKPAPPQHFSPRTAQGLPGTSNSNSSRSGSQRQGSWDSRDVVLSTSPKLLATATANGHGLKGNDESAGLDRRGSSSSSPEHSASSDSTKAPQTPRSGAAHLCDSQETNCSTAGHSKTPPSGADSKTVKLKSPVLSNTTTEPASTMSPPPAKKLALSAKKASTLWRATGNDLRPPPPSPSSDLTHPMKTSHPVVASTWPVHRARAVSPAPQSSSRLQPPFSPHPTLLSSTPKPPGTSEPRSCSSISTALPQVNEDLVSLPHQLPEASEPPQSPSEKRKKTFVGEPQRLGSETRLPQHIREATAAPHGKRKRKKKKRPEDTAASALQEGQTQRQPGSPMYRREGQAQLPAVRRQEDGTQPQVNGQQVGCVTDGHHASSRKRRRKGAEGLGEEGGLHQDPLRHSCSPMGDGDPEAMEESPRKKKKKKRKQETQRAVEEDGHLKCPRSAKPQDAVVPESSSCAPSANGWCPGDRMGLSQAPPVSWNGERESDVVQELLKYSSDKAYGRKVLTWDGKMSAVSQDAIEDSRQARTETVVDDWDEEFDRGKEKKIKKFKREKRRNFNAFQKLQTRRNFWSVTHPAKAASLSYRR
# Sequence of UniProt Q5T2D3 (Q5T2D3 whole entry): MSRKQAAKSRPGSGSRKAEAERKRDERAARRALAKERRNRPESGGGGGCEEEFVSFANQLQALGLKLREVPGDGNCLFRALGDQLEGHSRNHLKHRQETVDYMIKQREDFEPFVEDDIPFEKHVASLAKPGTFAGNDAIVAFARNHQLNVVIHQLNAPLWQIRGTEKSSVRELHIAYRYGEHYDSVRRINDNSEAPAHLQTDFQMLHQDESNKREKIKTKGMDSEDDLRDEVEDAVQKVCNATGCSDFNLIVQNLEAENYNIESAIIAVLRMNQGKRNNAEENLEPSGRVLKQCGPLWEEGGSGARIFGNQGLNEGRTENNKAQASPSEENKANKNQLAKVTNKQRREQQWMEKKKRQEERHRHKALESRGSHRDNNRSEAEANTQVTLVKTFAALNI
# Sequence of UniProt Q86UV5 (Q86UV5 whole entry): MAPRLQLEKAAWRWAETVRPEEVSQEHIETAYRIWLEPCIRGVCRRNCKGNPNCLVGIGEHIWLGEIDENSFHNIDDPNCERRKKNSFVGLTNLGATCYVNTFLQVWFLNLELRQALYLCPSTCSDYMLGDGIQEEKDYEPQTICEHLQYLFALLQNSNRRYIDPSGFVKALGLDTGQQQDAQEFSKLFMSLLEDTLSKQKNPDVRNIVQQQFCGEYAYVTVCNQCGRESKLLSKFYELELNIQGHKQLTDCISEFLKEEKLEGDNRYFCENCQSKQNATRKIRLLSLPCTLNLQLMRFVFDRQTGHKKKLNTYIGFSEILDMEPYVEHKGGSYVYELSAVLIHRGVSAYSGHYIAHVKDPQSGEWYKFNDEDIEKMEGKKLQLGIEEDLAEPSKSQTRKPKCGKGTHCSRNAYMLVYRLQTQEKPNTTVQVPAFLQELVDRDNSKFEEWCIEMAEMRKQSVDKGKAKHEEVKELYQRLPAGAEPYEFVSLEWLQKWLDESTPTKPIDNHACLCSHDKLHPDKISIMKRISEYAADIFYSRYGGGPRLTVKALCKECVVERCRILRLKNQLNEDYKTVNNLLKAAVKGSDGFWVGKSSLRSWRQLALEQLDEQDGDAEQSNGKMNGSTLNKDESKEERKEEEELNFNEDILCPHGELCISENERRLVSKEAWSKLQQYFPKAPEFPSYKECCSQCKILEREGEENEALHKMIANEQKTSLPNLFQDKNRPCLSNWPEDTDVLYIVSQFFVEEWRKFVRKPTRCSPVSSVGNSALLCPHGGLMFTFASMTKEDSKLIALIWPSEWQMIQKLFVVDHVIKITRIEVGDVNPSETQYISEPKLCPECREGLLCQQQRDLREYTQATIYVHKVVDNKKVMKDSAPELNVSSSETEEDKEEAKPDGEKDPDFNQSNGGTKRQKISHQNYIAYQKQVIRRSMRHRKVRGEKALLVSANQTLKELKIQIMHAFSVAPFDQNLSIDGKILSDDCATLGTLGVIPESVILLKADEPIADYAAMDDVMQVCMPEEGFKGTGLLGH
# Sequence of UniProt P51784 (P51784 whole entry): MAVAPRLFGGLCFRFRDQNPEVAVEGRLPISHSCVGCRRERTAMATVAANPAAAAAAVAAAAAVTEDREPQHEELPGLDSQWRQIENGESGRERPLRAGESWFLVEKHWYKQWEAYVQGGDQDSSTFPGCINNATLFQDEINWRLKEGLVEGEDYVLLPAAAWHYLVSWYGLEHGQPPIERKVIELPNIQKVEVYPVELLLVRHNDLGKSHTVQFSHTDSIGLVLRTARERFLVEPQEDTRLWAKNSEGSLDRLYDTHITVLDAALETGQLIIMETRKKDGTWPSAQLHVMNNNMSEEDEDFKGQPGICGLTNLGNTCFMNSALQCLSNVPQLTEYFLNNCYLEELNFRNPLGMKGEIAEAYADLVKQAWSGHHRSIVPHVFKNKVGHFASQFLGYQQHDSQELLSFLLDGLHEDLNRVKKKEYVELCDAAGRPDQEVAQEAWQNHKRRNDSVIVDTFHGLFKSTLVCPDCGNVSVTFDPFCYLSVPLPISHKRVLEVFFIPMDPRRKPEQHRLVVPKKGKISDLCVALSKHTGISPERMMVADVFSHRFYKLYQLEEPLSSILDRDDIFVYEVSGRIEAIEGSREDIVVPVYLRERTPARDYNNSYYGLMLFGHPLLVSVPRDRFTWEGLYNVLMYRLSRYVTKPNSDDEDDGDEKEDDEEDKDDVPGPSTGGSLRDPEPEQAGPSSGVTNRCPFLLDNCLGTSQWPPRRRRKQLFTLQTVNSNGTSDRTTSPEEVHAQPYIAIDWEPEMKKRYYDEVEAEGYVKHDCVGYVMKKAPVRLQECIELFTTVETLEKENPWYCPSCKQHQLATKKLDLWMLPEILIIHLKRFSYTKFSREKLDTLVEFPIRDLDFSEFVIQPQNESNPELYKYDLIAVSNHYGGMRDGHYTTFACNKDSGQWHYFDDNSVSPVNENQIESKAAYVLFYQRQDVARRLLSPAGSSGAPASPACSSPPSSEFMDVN
# Sequence of UniProt P54252 (P54252 whole entry): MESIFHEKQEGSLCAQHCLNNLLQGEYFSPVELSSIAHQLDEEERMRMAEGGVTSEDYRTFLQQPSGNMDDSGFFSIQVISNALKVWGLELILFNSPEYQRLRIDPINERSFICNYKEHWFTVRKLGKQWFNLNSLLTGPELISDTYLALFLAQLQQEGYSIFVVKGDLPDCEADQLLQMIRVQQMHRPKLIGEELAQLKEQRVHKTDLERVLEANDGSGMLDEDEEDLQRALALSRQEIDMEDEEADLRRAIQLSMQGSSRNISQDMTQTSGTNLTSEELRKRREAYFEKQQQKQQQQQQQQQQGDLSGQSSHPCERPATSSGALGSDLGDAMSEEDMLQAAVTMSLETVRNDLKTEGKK
# Sequence of UniProt P51665 (P51665 whole entry): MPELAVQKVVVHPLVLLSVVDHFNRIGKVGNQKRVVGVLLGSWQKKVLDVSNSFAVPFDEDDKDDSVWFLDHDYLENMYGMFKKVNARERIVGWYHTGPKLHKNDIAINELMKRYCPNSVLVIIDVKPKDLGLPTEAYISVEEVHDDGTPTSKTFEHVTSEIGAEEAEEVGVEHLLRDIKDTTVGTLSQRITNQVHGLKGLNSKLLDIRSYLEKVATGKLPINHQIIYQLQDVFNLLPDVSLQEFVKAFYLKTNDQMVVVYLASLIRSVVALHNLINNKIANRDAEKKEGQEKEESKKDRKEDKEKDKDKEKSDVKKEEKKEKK
row,Target,log2 ratio of Biotin-Ahx-Ub-VS probe labelling
1,UniProt Q5T2D3,-0.199 (inactive)
2,USP5 (UniProt P45974),0.274 (inactive)
3,USP42 (UniProt Q9H9J4),0.0563 (inactive)
4,USP24 (UniProt Q9UPU5),0.0304 (inactive)
5,USP39 (UniProt Q53GS9),-0.0648 (inactive)
6,USP25 (UniProt Q9UHP3),-1.88 (active)
7,UniProt Q8TE49,-0.097 (inactive)
8,USP12 (UniProt O75317),-0.38 (inactive)
9,USP22 (UniProt Q9UPT9),0.0954 (inactive)
10,USP36 (UniProt Q9P275),-0.0259 (inactive)
11,UniProt P51784,0.0601 (inactive)
12,USP48 (UniProt Q86UV5),-0.144 (inactive)
13,UniProt Q9P2H5,-0.267 (inactive)
14,USP34 (UniProt Q70CQ2),-0.106 (inactive)
15,USP46 (UniProt P62068),-0.277 (inactive)
16,PSMD7 (UniProt P51665),0.132 (inactive)
17,ALG13 (UniProt Q9NP73),0.312 (inactive)
18,ATXN3 (UniProt P54252),-0.217 (inactive)
19,MINDY4 (UniProt Q4G0A6),0.225 (inactive)
20,UniProt Q9UGI0,-0.354 (inactive)

# Same assay, conditions: compound concentration: 200uM; treatment time: 3 h
row,Target,log2 ratio of Biotin-Ahx-Ub-VS probe labelling
1,UniProt Q5T2D3,0.0147 (inactive)
2,USP5 (UniProt P45974),0.357 (inactive)
3,USP42 (UniProt Q9H9J4),0.184 (inactive)
4,USP24 (UniProt Q9UPU5),-0.88 (inactive)
5,USP39 (UniProt Q53GS9),-0.162 (inactive)
6,USP25 (UniProt Q9UHP3),-0.899 (inactive)
7,UniProt Q8TE49,-0.652 (inactive)
8,USP12 (UniProt O75317),0.0984 (inactive)
9,USP22 (UniProt Q9UPT9),-0.231 (inactive)
10,USP36 (UniProt Q9P275),0.018 (inactive)
11,UniProt P51784,-0.0791 (inactive)
12,USP48 (UniProt Q86UV5),-0.273 (inactive)
13,UniProt Q9P2H5,-0.143 (inactive)
14,USP34 (UniProt Q70CQ2),-0.024 (inactive)
15,USP46 (UniProt P62068),-0.261 (inactive)
16,PSMD7 (UniProt P51665),-0.458 (inactive)
17,ALG13 (UniProt Q9NP73),0.0712 (inactive)
18,ATXN3 (UniProt P54252),-0.786 (inactive)
19,MINDY4 (UniProt Q4G0A6),0.167 (inactive)
20,UniProt Q9UGI0,-0.0472 (inactive)
